The campaign covered roughly 5,500 compounds. About 2,000 (36%) were called active. About 18% were inconclusive and are not listed. No stated cut-off is given here; in the data, active means normalized growth mostly below about 0.91 (no sharp cut-off); inconclusive means no clear call, values can overlap the other calls; inactive means mostly above about 0.92. This is one part of the list.
Experiment: chemical genetic growth profiling, strain panel (AID 1159580);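 further: tested at 20 µM; growth read once vehicle control cultures reached saturation at 30 °C; 1 = growth at the plate median or of vehicle wells; lower values mean less growth of the strain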
Conditions: growth OD

Measured: normalized growth

CCCc1cc(=O)[nH]c(=S)[nH]1
inactive: S. cerevisiae deletion strains, locus YJR075W, strain HOC1, active compounds read low 1.02 | S. cerevisiae deletion strains, locus YKL009W, strain mrt4, active compounds read low 0.994 | S. cerevisiae deletion strains, locus YKL068W, active compounds read low 1 | S. cerevisiae deletion strains, locus YKL085W, strain MDH1 (second series), active compounds read low 1 | S. cerevisiae deletion strains, locus YKL085W, strain MDH1, active compounds read low 1 | S. cerevisiae deletion strains, locus YKL160W, strain elf1, active compounds read low 1.03 | S. cerevisiae deletion strains, locus YKL190W, strain CNB1, active compounds read low 1 | S. cerevisiae deletion strains, locus YKR001C, strain vps1, active compounds read low 1 | S. cerevisiae deletion strains, locus YKR026C, strain gcn3, active compounds read low 1.01 | S. cerevisiae deletion strains, locus YKR091W, strain srl3, active compounds read low 1.01 | S. cerevisiae deletion strains, locus YLL001W, strain dnm1, active compounds read low 1.01 | S. cerevisiae deletion strains, locus YLL026W, active compounds read low 1.02 | S. cerevisiae deletion strains, locus YLL041C, strain sdh2, active compounds read low 1.03 | S. cerevisiae deletion strains, locus YLR027C, strain aat2, active compounds read low 1.01 | S. cerevisiae deletion strains, locus YLR039C, strain RIC1, active compounds read low 1.03 | S. cerevisiae deletion strains, locus YLR058C, strain SHM2, active compounds read low 1.02 | S. cerevisiae deletion strains, locus YLR102C, strain apc9, active compounds read low 0.992 | S. cerevisiae deletion strains, locus YLR113W, strain HOG1, active compounds read low 0.989 | S. cerevisiae deletion strains, locus YLR221C, strain rsa3, active compounds read low 1.02 | S. cerevisiae deletion strains, locus YLR258W, strain gsy2, active compounds read low 1.01 | S. cerevisiae deletion strains, locus YLR262C, strain YPT6 (second series), active compounds read low 1.02 | S. cerevisiae deletion strains, locus YLR262C, strain YPT6, active compounds read low 1.04 | S. cerevisiae deletion strains, locus YLR268W, strain sec22, active compounds read low 1.01 | S. cerevisiae deletion strains, locus YLR320W, strain mms22, active compounds read low 1.03 | S. cerevisiae deletion strains, locus YLR330W, strain CHS5, active compounds read low 1.02 | S. cerevisiae deletion strains, locus YLR342W, strain FKS1 (second series), active compounds read low 1 | S. cerevisiae deletion strains, locus YLR342W, strain FKS1, active compounds read low 1.03 | S. cerevisiae deletion strains, locus YLR357W, strain rsc2, active compounds read low 1.05 | S. cerevisiae deletion strains, locus YLR370C, strain arc18, active compounds read low 1.01 | S. cerevisiae deletion strains, locus YLR371W, strain rom2, active compounds read low 0.994 | S. cerevisiae deletion strains, locus YLR384C, strain iki3, active compounds read low 1.03 | S. cerevisiae deletion strains, locus YLR418C, strain cdc73, active compounds read low 1 | S. cerevisiae deletion strains, locus YML016C, strain PPZ1, active compounds read low 1.01 | S. cerevisiae deletion strains, locus YML032C, strain rad52, active compounds read low 0.989 | S. cerevisiae deletion strains, locus YML120C, strain ndi1, active compounds read low 1 | S. cerevisiae deletion strains, locus YML124C, strain tub3, active compounds read low 0.996 | S. cerevisiae deletion strains, locus YMR058W, strain fet3, active compounds read low 1 | S. cerevisiae deletion strains, locus YMR078C, strain ctf18, active compounds read low 1 | S. cerevisiae deletion strains, locus YMR125W, strain sto1, active compounds read low 1.03 | S. cerevisiae deletion strains, locus YMR129W, active compounds read low 1.02 | S. cerevisiae deletion strains, locus YMR205C, strain PFK2, active compounds read low 1.03 | S. cerevisiae deletion strains, locus YMR223W, strain ubp8, active compounds read low 0.974 | S. cerevisiae deletion strains, locus YMR231W, strain pep5, active compounds read low 1.02 | S. cerevisiae deletion strains, locus YMR263W, strain SAP30, active compounds read low 1.02 | S. cerevisiae deletion strains, locus YMR307W, strain GAS1, active compounds read low 1.07 | S. cerevisiae deletion strains, locus YNL067W, strain RPL9B, active compounds read low 1.02 | S. cerevisiae deletion strains, locus YNL071W, strain lat1, active compounds read low 1 | S. cerevisiae deletion strains, locus YNL128W, strain TEP1, active compounds read low 1.02 | S. cerevisiae deletion strains, locus YNL153C, strain GIM3, active compounds read low 1.02 | S. cerevisiae deletion strains, locus YNL183C, strain NPR1, active compounds read low 0.966 | S. cerevisiae deletion strains, locus YNL209W, strain ssb2, active compounds read low 1.02 | S. cerevisiae deletion strains, locus YNL233W, strain BNI4, active compounds read low 1.02 | S. cerevisiae deletion strains, locus YNL248C, strain rpa49, active compounds read low 1.03 | S. cerevisiae deletion strains, locus YNL250W, strain rad50, active compounds read low 0.994 | S. cerevisiae deletion strains, locus YNL271C, strain bni1, active compounds read low 1 | S. cerevisiae deletion strains, locus YNL298W, strain CLA4, active compounds read low 1.01 | S. cerevisiae deletion strains, locus YNL307C, strain MCK1, active compounds read low 0.998 | S. cerevisiae deletion strains, locus YNL322C, strain KRE1 (second series), active compounds read low 1.02 | S. cerevisiae deletion strains, locus YNL322C, strain KRE1, active compounds read low 1.01 | S. cerevisiae deletion strains, locus YNR049C, strain mso1, active compounds read low 1.01 | S. cerevisiae deletion strains, locus YNR052C, strain pop2, active compounds read low 0.991 | S. cerevisiae deletion strains, locus YOL006C, strain TOP1, active compounds read low 1.04 | S. cerevisiae deletion strains, locus YOL012C, strain htz1 0.884 | S. cerevisiae deletion strains, locus YOL147C, strain pex11, active compounds read low 0.996 | S. cerevisiae deletion strains, locus YOR001W, strain rrp6, active compounds read low 1.02 | S. cerevisiae deletion strains, locus YOR061W, strain CKA2, active compounds read low 1.01 | S. cerevisiae deletion strains, locus YOR069W, strain VPS5, active compounds read low 0.999 | S. cerevisiae deletion strains, locus YOR070C, strain gyp1, active compounds read low 1.02 | S. cerevisiae deletion strains, locus YOR080W, strain dia2, active compounds read low 1.03 | S. cerevisiae deletion strains, locus YOR083W, strain WHI5, active compounds read low 0.996 | S. cerevisiae deletion strains, locus YOR106W, strain vam3, active compounds read low 1.02 | S. cerevisiae deletion strains, locus YOR136W, strain idh2, active compounds read low 0.979 | S. cerevisiae deletion strains, locus YOR144C, strain elg1, active compounds read low 0.999 | S. cerevisiae deletion strains, locus YOR184W, strain ser1, active compounds read low 0.98 | S. cerevisiae deletion strains, locus YOR231W, strain MKK1, active compounds read low 0.993 | S. cerevisiae deletion strains, locus YOR265W, strain rbl2, active compounds read low 1.01 | S. cerevisiae deletion strains, locus YOR270C, strain vph1, active compounds read low 1.1 | S. cerevisiae deletion strains, locus YOR290C, strain snf2, active compounds read low 1.03 | S. cerevisiae deletion strains, locus YOR316C, strain cot1, active compounds read low 0.993 | S. cerevisiae deletion strains, locus YPL051W, strain arl3, active compounds read low 1.02 | S. cerevisiae deletion strains, locus YPL055C, strain LGE1, active compounds read low 1.03 | S. cerevisiae deletion strains, locus YPL078C, strain atp4, active compounds read low 1.02 | S. cerevisiae deletion strains, locus YPL106C, strain sse1, active compounds read low 1.04 | S. cerevisiae deletion strains, locus YPL240C, strain hsp82, active compounds read low 1.01 | S. cerevisiae deletion strains, locus YPL256C, strain CLN2, active compounds read low 1.02 | S. cerevisiae deletion strains, locus YPR119W, strain clb2, active compounds read low 0.99 | S. cerevisiae deletion strains, locus YPR141C, strain kar3, active compounds read low 0.992 | S. cerevisiae deletion strains, locus YPR163C, strain tif3, active compounds read low 0.992 | S. cerevisiae deletion strains, locus YPR167C, strain met16, active compounds read low 0.983 | S. cerevisiae deletion strains, strain wtn01, active compounds read low 0.997 | S. cerevisiae strains, strain wild type, active compounds read low 1.01
